# Reference: publication PMC4336329 (PLoS ONE, 2015)
# The campaign covered roughly 310,000 compounds. About 2,200 (0.71%) showed an effect of 50% or more. The effect is printed as a negative number. The list comes from a sample in which strong results are over-represented; it also holds similar structures and randomly drawn compounds.
# Molecular target: human ether-à-go-go-related gene (hERG) potassium channel (human, UniProt Q12809)
# Test: primary screen, population patch clamp on CHO cells stably expressing hERG; higher = less effect of the substance
# Sequence of human ether-à-go-go-related gene (hERG) potassium channel (Q12809 whole entry, looked up): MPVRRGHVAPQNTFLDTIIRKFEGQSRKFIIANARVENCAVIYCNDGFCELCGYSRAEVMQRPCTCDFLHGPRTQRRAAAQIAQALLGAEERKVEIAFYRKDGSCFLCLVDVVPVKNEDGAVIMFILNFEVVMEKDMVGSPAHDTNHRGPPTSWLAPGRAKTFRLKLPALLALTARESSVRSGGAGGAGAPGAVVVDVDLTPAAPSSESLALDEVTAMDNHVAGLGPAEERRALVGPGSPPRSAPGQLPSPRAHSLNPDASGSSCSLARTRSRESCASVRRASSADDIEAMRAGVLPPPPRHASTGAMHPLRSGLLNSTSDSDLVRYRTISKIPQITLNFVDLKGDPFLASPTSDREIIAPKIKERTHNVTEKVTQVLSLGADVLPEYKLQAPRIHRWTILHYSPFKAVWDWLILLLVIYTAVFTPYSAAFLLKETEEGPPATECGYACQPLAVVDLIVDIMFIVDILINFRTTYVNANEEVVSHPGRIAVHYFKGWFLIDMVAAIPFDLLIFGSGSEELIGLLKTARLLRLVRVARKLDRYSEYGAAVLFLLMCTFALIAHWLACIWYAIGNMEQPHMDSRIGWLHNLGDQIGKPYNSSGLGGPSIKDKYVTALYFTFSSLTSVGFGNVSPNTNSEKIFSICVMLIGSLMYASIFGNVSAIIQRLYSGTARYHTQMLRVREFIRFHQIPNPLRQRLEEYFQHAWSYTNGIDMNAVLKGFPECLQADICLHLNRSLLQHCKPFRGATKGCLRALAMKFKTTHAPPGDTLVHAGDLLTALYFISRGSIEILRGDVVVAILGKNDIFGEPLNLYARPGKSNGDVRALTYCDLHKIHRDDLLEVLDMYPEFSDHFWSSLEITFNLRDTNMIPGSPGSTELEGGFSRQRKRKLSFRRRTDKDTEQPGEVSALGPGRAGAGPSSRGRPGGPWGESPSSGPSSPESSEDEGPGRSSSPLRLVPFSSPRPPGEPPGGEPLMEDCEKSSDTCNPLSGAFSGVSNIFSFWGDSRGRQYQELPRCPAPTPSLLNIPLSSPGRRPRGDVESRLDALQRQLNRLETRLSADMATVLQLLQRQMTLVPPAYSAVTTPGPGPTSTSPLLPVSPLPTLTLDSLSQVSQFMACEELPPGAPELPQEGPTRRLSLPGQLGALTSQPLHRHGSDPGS
row,Structure (SMILES),"hERG current change (%, negative = inhibition) at 1uM [%]"
1,COC(=O)c1ccc(SCc2cnc(Cl)s2)cc1,7.26
2,CCOC(=O)C1(CCc2ccccc2)CCN(Cc2c(O)cccc2OC)CC1,-28.7
3,O=C(c1ccc(CNc2c(N3CCCC3)c(=O)c2=O)cc1)N1CCc2ccccc2C1,-3.76
4,O=C(Oc1ccc(OC(=O)c2ccncc2)cc1)c1ccncc1,0.316
5,Cn1c(CN2CCN(C(=O)c3ccc(F)cc3)CC2)nc2cc([N+](=O)[O-])ccc21,-59.1
6,Cc1ccc(Cn2c(SCC(C)C)nc3c2c(=O)[nH]c(=O)n3C)cc1,9.48
7,N#CCC(=O)Nc1nc(-c2ccc3c(c2)OCCO3)cs1,8.5
8,O=C(CSc1ccc2nnc(-c3ccccn3)n2n1)Nc1ccc2c(c1)OCCO2,-2.96
9,CC(OC(=O)c1cccs1)C(=O)NC1CCCCC1C (stereo not shown),-66.1
10,O=C(c1cc(-c2ccc(Cl)cc2)n[nH]1)N1CCN(C(=O)c2ccco2)CC1,-69.3
11,CC(C)/C(=N/Nc1ccccc1[N+](=O)[O-])c1ccccc1,22.6
12,CCN(c1ccccc1)S(=O)(=O)c1ccc(Cl)c(C(=O)NCC2CCCO2)c1 (stereo not shown),2.1
13,COc1ccc(S(=O)(=O)N(C)CC(=O)Nc2ccccc2SC)cc1Cl,11.6
14,Nc1c(C(=O)NCCN2CCOCC2)c2nc3ccccc3nc2n1-c1ccccc1,-3.09
15,O=C(N/N=C/c1cccc([N+](=O)[O-])c1O)C(O)(c1ccccc1)c1ccccc1,18.6
16,Cc1ccc(C)c(N/C(N)=N/c2nc(C)cc(C)n2)c1,-8.3
17,Cc1ccc(NC(=S)N2CCN(c3ccccn3)CC2)c(C)c1,12.7
18,O=C1c2ccccc2C(=O)N1CCn1ccnc1,17.7
19,CN1C(CC(=O)c2ccccc2)CCCC1CC(O)c1ccccc1 (stereo not shown),-55.2
20,CCOC(=O)CCc1c(C)nc2cc(-c3ccc(F)cc3)[nH]n2c1=O,8.2
21,O=S(=O)(Nc1cc(S(=O)(=O)N2CCOCC2)ccc1N1CCOCC1)c1ccc2c(c1)OCCO2,28.4

row,Structure (SMILES),"hERG current change (%, negative = inhibition) at 1uM [%]"
1,O=C(Nc1ccncc1)Nc1cccc(Cl)c1,6.49
2,COc1ccc(-n2nnnc2SCC(=O)Nc2ccccc2N2CCOCC2)cc1,-6.62
3,COc1cc(OC)cc(C(=O)N2CCN(Cc3ccccc3Br)CC2)c1,9.25
4,COc1ccc(S(=O)(=O)N2CCN(Cc3ccc(Cl)cc3)CC2)cc1,-4.05
5,CCCc1cc(=O)oc2c(C)c(OCC(=O)NCCCn3ccnc3)ccc12,-70
6,Cc1ccc2nc(N(CCCN(C)C)C(=O)c3ccco3)sc2c1.Cl,-9.63
7,CC1CCCC(C)N1C(=O)COC(=O)CCC1CCCC1 (stereo not shown),9.29
8,O=C(C1CC(=O)N(c2ccc(F)cc2)C1)N1CCN(c2ccc(F)cc2)CC1 (stereo not shown),-71.1
9,O=C(CN1CCN(C(=O)c2ccco2)CC1)Nc1cc(Cl)ccc1Cl,-8.91
10,O=C(CN1CCCC1)Nc1ccc(Cl)cc1C(=O)c1ccccc1.O=C(O)C(=O)O,0.588
11,O=C(CS(=O)(=O)Cc1ccccc1)Nc1ncccn1,13
12,Cc1ccc(C)c(Nc2ncnc(N)c2[N+](=O)[O-])c1,9.83
13,O=C(c1ccc2c(c1)OCCO2)C1CCN(C(=O)c2ccc(F)c(F)c2)CC1,2.71
14,CCCN1C(=O)c2ccc(C(=O)Nc3ccccc3C(=O)O)cc2C1=O,18
15,COc1ccc(/C=C/CN2CCC(n3nccc3NC(=O)C3CCCC3)CC2)cc1,-92.1
16,NC(=O)CCCn1c(C(=O)c2cc(Cl)c(N)c(Cl)c2)c2ccc(C(F)(F)F)cc2[n+]1[O-],5.14
17,Cc1ccnc(SCc2ccc([N+](=O)[O-])cc2)n1,-1.04
18,CCOC(=O)N1CCN(C(=O)Nc2ccc3nc(C)c(C)nc3c2)CC1,4.44
19,COc1ccc(CC(=O)Nc2c(C(=O)N3CCN(c4ccccc4)CC3)oc3ccccc23)cc1OC,-8.82
20,CCOCCCNS(=O)(=O)c1ccc2c(c1)oc(=O)n2CC(=O)OCC,10.3
21,COc1ccc(N(CC(=O)NCc2ccc(Cl)cc2)S(=O)(=O)c2c(C)n[nH]c2C)cc1,1.42

row,Structure (SMILES),"hERG current change (%, negative = inhibition) at 1uM [%]"
1,CN(C)C=NC(=O)/C(C#N)=C1\CCc2ccccc2N1,0.195
2,Cc1ccc(S(=O)(=O)Nc2ccc(-c3ccc4nncn4n3)cc2)cc1,24.9
3,COc1ccccc1OCC(=O)N1CCC2(CC1)CC(=O)c1ccccc1O2,-4.96
4,Nc1ccc(OCCc2ccccc2)cc1,11.5
5,CN1CC(C(=O)c2ccc(Cl)cc2)C(c2ccccc2)C1 (stereo not shown),6.78
6,CSc1ccc(CN2CCCC(CNC(=O)c3ccc(F)cc3)C2)cc1 (stereo not shown),-59
7,COc1cc(CN2CCCC(C(=O)c3ccc(SC)cc3)C2)cc(Cl)c1O (stereo not shown),-3.13
8,Cc1cc2c(cc(C(=O)OCC(=O)NCc3ccco3)n2C)s1,6.5
9,CCS(=O)(=O)N1Cc2ccccc2CC1C(=O)Nc1ncc(C)s1 (stereo not shown),7.83
10,CCc1ccc(CNC(=O)Cn2nc(-c3ccccc3)ccc2=O)cc1,8.46
11,COc1ccc(Cc2nnc(NC(=O)Nc3ccccc3F)s2)cc1,15.2
12,CCOc1ccc(C(C)NC(=O)Cc2ccccc2)cc1OCC (stereo not shown),10.8
13,CCN(CC)CCN(C(=O)c1ccc2c(c1)OCCO2)c1nc2cc3c(cc2s1)OCO3.Cl,-18.3
14,COC(=O)c1ccc(COc2ccc(/C=N/NC(=O)C(=O)Nc3ccc(OC)cc3)cc2OC)o1,9.15
15,CCC(C)NC(=S)Nc1ccccc1OC (stereo not shown),1.64
16,Cc1cccn2c(=O)c3cc(C(=O)NC4CCCC4)n(C)c3nc12,9.12
17,Cc1ccccc1OCC(O)CN1CCN(CCN2C(=O)c3cccc4cccc(c34)C2=O)CC1 (stereo not shown),-17.3
18,Cc1ccccc1N1CCN(CCCOc2ccc3c(C)cc(=O)oc3c2)CC1,-56.2
19,O=C(COc1ccc(S(=O)(=O)N2CCOCC2)cc1)Nc1cccc([N+](=O)[O-])c1,9.62
20,CCOc1ccc(-n2c(SCc3ccc(C#N)cc3)nnc2-c2cccnc2)cc1,-65.1
21,CC1(C)CC(NC(=O)COc2ccc3ccc(=O)oc3c2)CC(C)(C)N1,13.6

row,Structure (SMILES),"hERG current change (%, negative = inhibition) at 1uM [%]"
1,Cc1ccccc1OCC(O)CN1CCN(CC(O)COc2ccccc2C)C(C)C1.O=C(O)C(=O)O (stereo not shown),-29
2,CC(NC(=O)c1cc(S(=O)(=O)N(C)C)ccc1Cl)c1ccc(-n2ccnc2)cc1 (stereo not shown),-55.3
3,O=C(CN(Cc1ccccc1)S(=O)(=O)c1ccc(F)cc1)NCc1cccnc1,-31.9
4,CCOC(=O)C1(Cc2cccc(OC)c2)CCCN(Cc2nccn2CC)C1 (stereo not shown),-13.5
5,CC(C)C(=O)N1CCN(CCN=CC2=C(O)CC(c3ccco3)CC2=O)CC1 (stereo not shown),14
6,O=C(CCC(=O)N1CCOc2ccc(Cl)cc21)NCCCN1CCC(Cc2ccccc2)CC1,-64.7
7,Cc1cccn2c(=O)c3cc(C(=O)NC4CCCC4)c(=N)n(C4CCCCC4)c3nc12,-81.9
8,O=C(N/C(=C\c1cccs1)C(=O)N1CCOCC1)c1ccco1,-2.36
9,CCOC(=O)c1ccc(NC(=O)CSc2ccc(-c3ccncc3)nn2)cc1,9.76
10,CCOC1(OCC)N=C(N)C2(C#N)C(c3cccc(OC)c3OC)C12C#N (stereo not shown),3.32
11,O=C(NCc1ccccc1)/C(=C\c1ccc([N+](=O)[O-])cc1)NC(=O)c1ccco1,-19.6
12,CSc1nnc2c3ccccc3n(Cc3ccccc3)c2n1,19.2
13,O=C1NCCc2c1[nH]c1ccccc21,-4.21
14,COc1cccc(CC2(CO)CCCN(Cc3ccc(CN4CCCCC4)s3)C2)c1 (stereo not shown),0.717
15,C=CCNC(=O)c1onc(CSc2cccc(OC)c2)c1C(=O)O,18.7
16,CCCN1C(=O)C2(C(C(=O)c3ccc(C)o3)=C(O)C(=O)N2CCCOC)c2ccccc21 (stereo not shown),7.99
17,Cc1cc2oc(C(=O)N(Cc3ccccc3)c3ccccn3)cc(=O)c2cc1Cl,10.6
18,CC(=O)c1ccc(N2CCN(C(=O)c3nn(Cc4ccccc4)c(=O)c4ccccc34)CC2)cc1,-72.9
19,Cc1nonc1C(=O)N1CCCC(N2CCN(c3ccc(F)cc3)CC2)C1 (stereo not shown),-17.7
